TrxR1 inh – blocks rat thioredoxin reductase 1 | O89049 | recombinant rTrxR1, NADPH fluorescence consumption, selenite substrate | Potency, µM (highest dose often 114 µM), for the others: at the top dose activity change, negative = inhibition, most hits filed as inhibitors | 390,000 tested, 1% active | AID 588453; note: potency is the fitted concentration of half-maximal effect; nearly all actives have a fitted effect of over 65% in size
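Rat TrxR1 (90 nM in the dispensed reagent) was pre-reduced with 400 uM NADPH for 5 min at room temperature, then incubated with compound for 15 min. After 400 uM selenite was added, NADPH fluorescence (Ex 340/Em 450 nm) was followed for 8 min.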
GALK inh – blocks human galactokinase activity; P51570; Purified GALK, Kinase-Glo residual ATP luminescence; Potency, µM (top dose mostly 57.5 µM), for inactives: at the highest dose activity change, negative = inhibition, most hits filed as inhibitors; 270,000 tested, 0.007% active; AID 1868; note: potency is the fitted concentration of half-maximal effect
Target sequence (P51570 whole entry, looked up): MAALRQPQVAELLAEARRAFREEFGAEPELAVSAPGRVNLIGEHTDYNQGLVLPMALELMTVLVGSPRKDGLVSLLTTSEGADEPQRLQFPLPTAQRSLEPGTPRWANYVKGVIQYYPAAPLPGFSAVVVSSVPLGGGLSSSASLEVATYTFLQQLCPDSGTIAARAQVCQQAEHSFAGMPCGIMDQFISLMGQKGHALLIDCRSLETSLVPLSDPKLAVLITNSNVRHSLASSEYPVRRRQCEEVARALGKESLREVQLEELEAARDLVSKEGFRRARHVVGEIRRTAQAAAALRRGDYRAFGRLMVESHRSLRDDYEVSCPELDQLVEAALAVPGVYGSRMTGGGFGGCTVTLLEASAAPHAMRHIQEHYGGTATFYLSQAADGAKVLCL
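Galactose (100 uM) and ATP (35 uM) were turned over by 5 nM GALK for 1 h at RT. Kinase-Glo Plus then converted the remaining ATP into a luminescent signal.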
USP1 inh – blocks the human USP1/UAF1 deubiquitinase complex; AID 743255; recombinant USP1/UAF1, Ub-Rhodamine cleavage fluorescence; Potency, µM (highest dose often 57.1 µM), for inactives: top-dose activity change, negative = inhibition, most hits filed as inhibitors; 390,000 tested, 0.23% active; note: potency is the fitted concentration of half-maximal effect; nearly all actives have a fitted effect of over 60% in size
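1 nM enzyme complex + cpd, 15 min RT; start with Ub-Rho 150nM final; kinetic fluorescence ex 480/em 540, 6 reads q60 s. Buffer 50mM HEPES pH 7.8, 0.5mM EDTA, 0.1 mg/ml BSA, 1mM TCEP, 0.01% Tween-20.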
TrxR1 substrate – is turned over as a substrate by rat TrxR1; purified TrxR1 substrate turnover, NADPH consumption readout; Potency, µM (series often up to 114 µM), inactives show at the highest dose activity change, negative = substrate turnover; 390,000 tested, 0.01% active; AID 588456; note: potency is the fitted concentration of half-maximal effect; nearly all actives have a fitted effect of over 50% in size
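Rat TrxR1, dispensed at 90 nM, was prereduced with 400 uM NADPH (final) for 5 min at ~22 deg C, then incubated with compound 15 min before 400 uM selenite. A first-read NADPH fluorescence drop versus no-compound background flagged substrates.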
FBPA coupling cs – counter-screen for Giardia aldolase inhibitors: coupling enzyme system | AID 2472 | 290,000 tested, 0.67% active | activity change, negative = inhibition, % at 58.2 µM, hits read low | coupling enzyme system counterscreen, AmpLite Red fluorescence; in the data active = activity change below about -30%
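Compounds tested against the coupling enzymes alone at 57.5 uM final; readout was AmpLite Red fluorescence (525/598 nm) after 20 min at RT.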
An asterisk follows results filed as active; i = inactive; ? = inconclusive; . = no result given; [ ] = dose if it differs, or a comment. Most compounds without a hit are left out; they make up all but 1.5% or so of the library. Unless noted, calls come from the whole dose curve; as a rule, active = well fitted curve in the direction sought with a large enough effect; inconclusive = small, poorly fitted or top-dose-only effect, or another doubt; inactive = no such curve, though single readings can be large; an effect the other way counts as inactive or inconclusive. % is set by controls: 0 for no effect and ±100 for the full control effect.

SMILES | TrxR1 inh | GALK inh | USP1 inh | TrxR1 substrate | FBPA coupling cs
O=C(COc1ccc2ccccc2c1)Nc1ccc(O)c(-c2nc3ccccc3o2)c1 | 9% | . | . | -4% | .
O=C1c2sc3nc4ccccc4n3c2C(=O)N1c1ccccc1Cl | 4µM* | -5% | -14% | -6% | 0
CCOC(=O)/C=C(\C)Sc1cc(O)c2ccccc2c1O | ? | ? | 7.9µM* | -26% | -86*
O=C(Cc1ccc([N+](=O)[O-])cc1)N/N=C/c1ccc([N+](=O)[O-])o1 | 14µM* | 8% | -6% | -3% | 0
COc1cc2c(cc1OC)C1N(CC2)C(=O)CCC12C(=O)CCCC2=O (stereo not given) | . | . | . | . | -5
CSc1ccc(/C=C2\C=C(C(O)c3ccc(SC)cc3)c3ccccc32)cc1 (stereo not given) | -6% | . | . | -6% | .
O=C(CNC(=O)c1ccccc1)OCC(=O)c1cccc2ccccc12 | 6%[0.0914 µM] | . | . | -1% | .
CCS(=O)(=O)c1ncc(Cl)c(C(=O)N(Cc2ccccc2)Cc2ccco2)n1 | 2.8µM* | . | -23% | 12% | .
N#CC1=C2SCN(Cc3ccco3)CN2C(=O)CC1c1ccc(Cl)cc1 (stereo not given) | -26% | 5% | -22% | 3% | -5
CC(=O)N1C(=O)/C(=C2\SC(=S)N(c3c(C)n(C)n(-c4ccccc4)c3=O)C2=O)c2ccccc21 | -22% | -2% | ? | -8% | -40*
COc1ccc(Nc2c([N+](=O)[O-])ccc3c2=NC2(CCCCC2)N=3)cc1 | -22% | 0% | -20% | -14% | -34*
Cc1ccc2c(NC(=S)NC(=O)c3ccccc3)cccc2n1 | 79µM* | 5% | -5% | -22% | .
COc1ccc(N2CCC(CNC(=O)Nc3ccc(OC)cc3OC)C2)cc1 (stereo not given) | 0%[57.1 µM] | 2% | -8% | 11%[57.1 µM] | -31*
CCOC(=O)N1C(=O)[C@](c2ccc(Cl)cc2)(C(C)C)N1C(=O)OCC | 45µM* | . | ? | -7% | -1
COc1ccc2c(c1)CCc1cc(C(=O)O)sc1-2 | 45µM* | -2% | -4% | i | 0
COc1ccc(Cl)cc1NC(=O)CCS(=O)(=O)c1nc(-c2cccs2)cc(C(F)(F)F)n1 | ? | . | -16% | 5%[2.29 µM] | .
Nc1cccc2c(=O)[nH]ccc12 | . | . | . | . | -6
COc1ccc(/C=C/c2ccccc2)cc1C1C2C=CCCC2(C)C(=O)N1Cc1ccccc1 (stereo not given) | -5% | . | . | 26% | 0
CCCSc1nc(NCc2ccco2)c2c3c(sc2n1)COC(C)(C)C3 | 45µM* | 0% | -11% | -10% | 0
CCc1ccc(S(=O)(=O)NC(=S)NC2CCCCC2)cc1 | 6.3µM* | 0% | -11% | 5%[57.1 µM] | 10
COc1cccc([C@@H]2Oc3ccc(Br)cc3[C@H](O)[C@H]2O)c1 | . | . | . | . | -1
CC(OC(=O)c1ccccc1OCC(=O)Nc1ccc(Br)cc1)C(=O)NC1CCCC1 (stereo not given) | -6% | . | . | -7% | .
Cc1c(C=O)c(Cl)n(C)c(=O)c1C#N | -52% | 0% | ? | 1%[57.1 µM] | -46*
O=C(CC12CC3CC(CC(C3)C1)C2)N/N=C/c1ccc([N+](=O)[O-])o1 | 40µM* | -6% | -25% | 2% | 1
COc1ccc(CN2CC[C@H]3C=CC[C@@H](C(=O)Nc4nccs4)[C@H]3C2=O)cc1OC | 2% | . | . | -6% | .
SMILES | TrxR1 inh | GALK inh | USP1 inh | TrxR1 substrate | FBPA coupling cs
C#CC(=O)N(c1ccc(OC)cc1OC)C(C(=O)NC1CCCC1)c1cccs1 (stereo not given) | ? | 1% | -20% | 16%[57.1 µM] | 2
Cc1ccc2nc(/C(C#N)=C/c3ccc(-c4cccc(Cl)c4)o3)[nH]c2c1 | 7% | . | -29% | 1% | .
O=c1c(O)cc(C2Oc3cc(O)cc(O)c3CC2O)cc2c(C3Oc4cc(O)cc(O)c4CC3O)cc(O)c(O)c12 (stereo not given) | . | . | . | . | -75*
CCCCC1C(=O)N(c2ccccc2)N(c2ccc(O)cc2)C1=O (stereo not given) | 7.9µM* | . | ? | 6% | -3
O=C(N/N=C/c1cccnc1)c1ccccc1OCc1ccc(Br)cc1 | 35%[57.1 µM] | -1% | -22% | -12%[57.1 µM] | -38*
COc1cc2cc3c4c(cc(OC)c(OC)c4c2cc1OC)CCN3C | . | . | . | . | -45*
Cc1ccc(CSc2nnc(-c3ccc(NC(=O)CCc4ccccc4)cc3)n2C)cc1 | -5% | . | . | -7% | .
O=S(=O)(c1ccc(Cl)cc1)N1CCN(c2nc(Nc3cc(Cl)ccc3O)nc3ccccc23)CC1 | 12%[80.7 µM] | . | . | -4%[80.7 µM] | .
O=C(Nc1ccc2nc(-c3ccco3)c(-c3ccco3)nc2c1)N1CCCC1 | ? | . | . | 8% | .
CCN(CC)CCN(C(=O)CCS(=O)(=O)c1ccccc1)c1nc2c(C)cc(C)cc2s1 | ? | 6% | -20% | -3% | 0
CCC(=Nc1ccc(N)cc1)C1=C(O)C(C(=O)OC)C(C)(C)CC1=O (stereo not given) | ? | -6% | ? | 8%[57.1 µM] | -48*
COc1ccc(CN=Cc2[nH]c3ccc(Br)c(Cl)c3c2O)cc1 | ? | 0% | 14µM* | -15% | -30*
Clc1cccc(Cl)c1CNc1ccc(N2CCCC2)cc1 | 3.5µM* | 0% | -11% | 5%[57.1 µM] | -14
COc1cc2c(cc1OC)CN(C(=O)CCNC(=O)c1ccc(Br)cc1)CC2 | -11% | . | -17% | -7% | .

From PubChem
